Rows were chosen to be rich in hits. Some 12% of all compounds tested hit in one or more screens of this group.
Pf growth 48h: Primary qHTS for delayed death inhibitors of the malarial parasite plastid, 48 hour incubation; P. falciparum luciferase growth in erythrocytes, 48 h; Potency, µM (doses to about 28.7 µM), actives largely listed as inhibitors; hit rate 5.9% among 310,000; AID 504832, 2011
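Cell-based growth assay: transgenic P. falciparum expressing firefly luciferase, cultured in red cells within RPMI 1640 containing 0.5% w/v Albumax, 24 mM bicarbonate and gentamycin. A drop in luciferase activity indicates inhibition.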
Pf growth 96h: Primary qHTS for delayed death inhibitors of the malarial parasite plastid, 96 hour incubation | P. falciparum luciferase reporter growth, 96 h | Potency, µM (series often up to 28.7 µM), actives largely listed as inhibitors | hit rate 6.9% among 320,000 | AID 504834, 2011
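Luminescence readout: decreased luciferase signal marks inhibited growth of reporter-expressing P. falciparum in infected red cells (2% hematocrit, 0.05% parasitemia final), exposed to compound two generations (96 h, 37 C, 5% CO2).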
SARS PLpro yeast: qHTS of Yeast-based Assay for SARS-CoV PLP | hit rate 0.19% among 330,000 | Potency, µM (top dose mostly 32.9 µM), actives largely listed as activators | S. cerevisiae expressing SARS-CoV PLpro, growth rescue | AID 485353, 2010; calls by dose curve; further: nearly all actives have a fitted effect of over 55% in size
Sm TGR inh: qHTS Assay for the Inhibitors of Schistosoma Mansoni Peroxiredoxins; hit rate 3% among 360,000; Potency, µM (doses to about 114 µM), hits mostly inhibitors; purified TGR, DTNB reduction, TNB absorbance 405 nm; further: nearly all actives have a fitted effect of over 60% in size
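First, TGR (20 nM dispensed) and NADPH were mixed with compound. Second, a 15 min room-temperature incubation followed. Third, further NADPH and then DTNB were added to start the reaction. Finally, TNB absorbance was monitored kinetically.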
Each line names hits and unclear results; the compound was inactive in the other large screens; ! = not active in a repeat. Unless noted, the call rests on the fitted dose curve; in most records, active means well fitted curve in the direction sought with a large enough effect; inconclusive means small, poorly fitted or top-dose-only effect, or another doubt; inactive means no such curve, though single readings can be large; an effect the other way counts as inactive or inconclusive.

CCOc1ccc2oc(C(=O)N(C)CC(=O)Nc3ccc(OCC)c(OCC)c3)c(C)c2c1	Pf growth 48h inconclusive, Pf growth 96h 11.7µM
CCc1ccccc1NC(=O)N1CCC(NC(=O)C(Cc2ccccc2)NC(C)=O)CC1 (centres undefined)	none
COc1ccccc1NS(=O)(=O)c1cc(NC(=O)Nc2ccccc2)ccc1N1CCCCC1	Pf growth 48h 2.6µM, Pf growth 96h 1.5µM
COc1cc(-c2nc(-c3ccc4c(c3)[nH]c(=O)n4C)no2)cc(OC)c1OC	none (no result: Pf growth 48h, Pf growth 96h, SARS PLpro yeast)
O=C(c1ccc(N2CCCCC2)c([N+](=O)[O-])c1)N1CCN(S(=O)(=O)c2ccccc2)CC1	Pf growth 48h 11.7µM, Pf growth 96h inconclusive
CC(C)NC(=O)CSc1nnc(CNC(=O)OC(C)(C)C)n1C	Pf growth 48h 1.85µM
CCOc1ccccc1C(=O)Nc1cc(C)ccc1NC(=O)c1ccco1	Pf growth 96h inconclusive
COC(=O)c1cc(S(=O)(=O)Nc2cccc(OC)c2)cn1C	Pf growth 96h inconclusive
COc1ccc(S(=O)(=O)CCc2nnc(NC(=O)c3cccs3)s2)cc1	Pf growth 48h 2.33µM
Cc1c(CC(=O)NCc2ccccc2)c(=O)oc2c(C)c(O)ccc12	none (no result: Pf growth 48h, Pf growth 96h, SARS PLpro yeast)
Cc1ccc(C)c(NC(=S)NC(NC(=O)Cc2cccc3ccccc23)C(Cl)(Cl)Cl)c1 (centres undefined)	Pf growth 96h 2.62µM (no result: Pf growth 48h)
CC1(C)CC(=O)C(C2C3=C(CC(C)(C)CC3=O)Oc3c(Br)cc(Br)cc32)=C(O)C1 (centres undefined)	none
Cc1ccc(NC(=S)N/N=C/c2ccc([N+](=O)[O-])s2)cc1	Pf growth 48h 9.28µM, Sm TGR inh inconclusive
NN1C(=O)/C(=C2/Sc3ccccc3N2CCCS(=O)(=O)O)SC1=S	none
O=C1C(c2cc(=O)c3ccccc3[nH]2)=C(O)c2ccccc21	none
CCOC(=O)C1(CCc2ccccc2)CCN(Cc2ccc3c(c2)OCCO3)CC1	Pf growth 96h 10µM
CN(C)S(=O)(=O)n1cnc(C(CCO)c2ncn(S(=O)(=O)N(C)C)c2CCCO)c1 (centres undefined)	none
OCC[C@H]1C[C@@H](O)[C@H](O)[C@@]2(Cc3ccccc3O2)O1	none
CCOC(=O)c1c(NC(=O)OC)sc(C(=O)N(C)C)c1C	none
N#Cc1ccc(CSc2nnc(-c3cccs3)n2-c2ccccc2)cc1	Pf growth 48h inconclusive, Pf growth 96h 17µM
COc1ccc(-c2c(C(F)(F)F)oc3cc(OCC(=O)Nc4ccccc4C(F)(F)F)ccc3c2=O)cc1OC	Pf growth 48h inconclusive, Pf growth 96h inconclusive, SARS PLpro yeast inconclusive
Cc1nn(-c2ccccn2)c2c1C(c1ccccc1Cl)C1=C(N2)c2ccccc2C1=O (centres undefined)	Pf growth 48h inconclusive, Pf growth 96h 11.7µM
COc1ccc(Cl)cc1NC(=O)Cn1c(=O)c(-c2ccccc2NC(C)=O)nc2ccccc21	none (no result: Pf growth 48h, Pf growth 96h, SARS PLpro yeast)
Cc1cccc(C(=O)NCc2nnc(SCC(=O)NC(C)c3ccccc3)n2C)c1 (centres undefined)	Pf growth 96h inconclusive
O=c1ccc(=O)n(-c2ccccc2)[nH]1	Sm TGR inh 5µM
COc1ccccc1CNC(=O)c1cccc(NC(=O)N2CCSc3ncccc32)c1	none (no result: Pf growth 48h, Pf growth 96h, SARS PLpro yeast)
COc1cccc(N2CCN(C(=O)c3cc4c(s3)-c3c(C)cccc3OC4)CC2)c1	none (no result: Pf growth 48h, Pf growth 96h, SARS PLpro yeast)
O=C(C1CCN(Cc2ccc(OCc3ccccc3)cc2)CC1)N1CCCC1	none (no result: Pf growth 96h)
O=C(Nc1nnc(CCS(=O)(=O)c2ccc3ccccc3c2)s1)c1cccs1	none
CCC(CC)C(=O)Nc1cccc(-c2nc3ncccn3c2C)c1	none (no result: Pf growth 48h, Pf growth 96h, SARS PLpro yeast)
Cn1c(O)c(C(=N)COc2ccccc2)c(=O)n(C)c1=O	none
O=C(c1ccc(Cl)cc1)C(CN1CCCC1)c1ccccc1 (centres undefined)	Sm TGR inh 28µM
CN(C)c1ccc(NC(=O)C[n+]2ccccc2)cc1	none
COc1ccc2sc(-c3ccccc3OC)c(-c3ccc(O)cc3)c2c1	Pf growth 48h inconclusive, Pf growth 96h 2.3µM
Cc1nc(CCNC(=O)CC2C(=O)NCCN2Cc2ccccc2F)sc1C (centres undefined)	none
Oc1c(Br)cc(C=Nc2ccc3nc(-c4ccccc4)[nH]c3c2)c(O)c1Br	Pf growth 48h inconclusive, Sm TGR inh 18µM
Cc1ccc[n+](CC(=O)Nc2ccc(N(C)C)cc2)c1	Pf growth 96h 5.2µM
CCn1cnc2cc(NCc3ccc(N(C)C)cc3)ccc21	Sm TGR inh 8.9µM
CCOc1ccc(NC(=O)c2ccc(-c3nc(COc4ccccc4)c(C)o3)cc2)cc1	none (no result: Pf growth 48h, Pf growth 96h, SARS PLpro yeast)
NC(=O)C1CCCN(C(=S)NCc2ccc3c(c2)OCO3)C1 (centres undefined)	none
Cc1ccc2c(c1)Oc1ccc(NC(=O)CCl)cc1C(=O)N2	Pf growth 48h inconclusive, Pf growth 96h inconclusive, Sm TGR inh 11µM
COCCn1c(C)cc(O)c(C(c2ccccc2)N2CCN(c3ccc(F)cc3)CC2)c1=O (centres undefined)	Sm TGR inh 3.2µM (no result: Pf growth 48h, Pf growth 96h, SARS PLpro yeast)
Cc1c(CC(=O)NCCCC(=O)O)c(=O)oc2cc3c(cc12)CCC(C)(C)O3	Pf growth 48h 2.6µM, Pf growth 96h inconclusive
O=C(Nc1cccc(F)c1)Nc1ccc2c(c1)CCC2	Pf growth 96h 1.7µM
CCOC(=O)c1cc(S(=O)(=O)Nc2ccc(OC)cc2OC)cn1C	Sm TGR inh 56µM
Cc1ccc(OCC(=O)OCC(=O)Nc2ccc3c(c2)OCO3)cc1C	none (no result: Pf growth 48h, Pf growth 96h, Sm TGR inh)
COCCCN(C(=O)C(C)Oc1ccc(Br)cc1)c1c(N)n(Cc2ccccc2)c(=O)[nH]c1=O (centres undefined)	Pf growth 48h 13.1µM, Pf growth 96h inconclusive
CCCn1nnc(NC(=O)/C=C/c2ccco2)n1	Sm TGR inh 5.6µM
Oc1c(C(c2ccccc2Cl)N2CCCC2)ccc2cccnc12 (centres undefined)	Pf growth 96h inconclusive, Sm TGR inh inconclusive
CCOC(=O)c1cccc(-[n+]2c(-c3ccccc3)cc(-c3ccccc3)cc2-c2ccccc2)c1	Pf growth 48h 1.9µM, Pf growth 96h 0.59µM
CCc1ccc(NC(=O)CN2C(=O)c3cccc4cccc2c34)cc1	none (no result: Pf growth 48h, Pf growth 96h, SARS PLpro yeast)
COc1ccccc1NC(=S)NC(NC(=O)C(C)C)C(Cl)(Cl)Cl (centres undefined)	Pf growth 48h 7.38µM
CCN(CC)c1ccc(NC(=O)CCS(=O)(=O)c2ccc(Br)cc2)c(C)c1	none
CN(C)[C@@H]1C(=O)C(C(N)=O)=C(O)[C@@]2(O)C(=O)C3=C(O)c4c(O)cccc4[C@@](C)(O)C3[C@H](O)C12 (some centres undefined)	Pf growth 48h 15µM!, Pf growth 96h 12µM!, Sm TGR inh 8.9µM (no result: SARS PLpro yeast)
O=[N+]([O-])c1cccc2c([As](=O)(O)O)cccc12	Pf growth 48h 0.738µM, Pf growth 96h 0.465µM
COc1ccccc1NS(=O)(=O)c1cc(NC(=O)c2cccs2)ccc1N1CCCC1	Pf growth 48h inconclusive, Pf growth 96h inconclusive
CCOC(=O)c1cc2occc2n1CC(=O)Nc1ccc(OC)cc1OC	Pf growth 48h inconclusive, Sm TGR inh 20µM
O=c1c2cc([N+](=O)[O-])ccc2nc(CN2CCN(c3ccccn3)CC2)n1-c1ccccc1F	Pf growth 96h 13.1µM
COc1ccc(C2=CC(c3ccc(OC)c(OC)c3)c3c(c4ccccc4oc3=O)O2)cc1OC (centres undefined)	Pf growth 48h 2.6µM, Pf growth 96h 8.3µM
O=C(COc1ccc(S(=O)(=O)N2CCCCC2)cc1)N1CCN(Cc2ccccc2)CC1	Pf growth 48h inconclusive, Sm TGR inh 28.2µM
O=C(NNC(=O)c1cccs1)c1ccc2ccccc2c1	Pf growth 96h 1.7µM

High-throughput results: PubChem BioAssay, National Center for Advancing Translational Sciences (NCATS)
